Assay results: PubChem BioAssay AID720690 (Broad Institute, 2013)
Measured potencies and affinities stand elsewhere. Unmarked numbers belong to inactive results.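 How the source made its calls: active means every repeat run showing a signal drop whose fitted half-maximal concentration is at most twice the top tested concentration; inconclusive means repeat runs disagree, or flat partial drop, or poor fit; inactive means the rest.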

Assay: HEK293T cytotoxicity, dose response, cytotoxicity control for miR-122 modulator project, cell-based, activator set, cherry-pick (AID 720690);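 further: 0% = neutral control wells and -100% = MG132 cytotoxic control wells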
Settings: HEK293T viability, CellTiter-Glo luminescence, 48 h; series mostly up to 26 µM; activity change, negative = cytotoxicity: at the top concentration

| Structure (SMILES) | activity change, negative = cytotoxicity |
| --- | --- |
| CN1C(=O)c2cc(NC(=O)c3cccc(F)c3)ccc2OC[C@H]2O[C@@H](CC(=O)NC3CCC3)CC[C@H]21 | 2.97% |
| CC(=O)N1[C@H](CN(C(=O)c2ccc(F)cc2)C(C)C)[C@H](c2ccccc2)[C@@H]1CO | -14.4% [at 23.5 µM] |
| O=C(Cc1cccnc1)N1[C@@H](CO)[C@@H]2c3ccccc3NC[C@@H]21 | -12.6% |
| O=C(c1cccnc1)N1C[C@H]2[C@@H](c3ccccc31)[C@H](CO)N2C(=O)C1CCCC1 | -16.5% [at 23.5 µM] |
| CO[C@H]1CN(C)C(=O)c2ccc(NC(C)=O)cc2OC[C@@H](C)N(C(=O)CC2CC2)C[C@H]1C | -2.04% |
| CC(=O)Nc1ccc(-c2cc(-c3ccc(NC(C)=O)cc3)nc(-c3ccc(NC(C)=O)cc3)n2)cc1 | 23.2% |
| Cc1ccc(S(=O)(=O)NCCCNS(C)(=O)=O)cc1 | 7.67% |
| O=C(CC(F)(F)F)N1C[C@H]2[C@@H](c3ccccc31)[C@H](CO)N2C(=O)Cc1cccnc1 | -9.44% |
| CC(=O)N1[C@H](CO)[C@@H](c2ccccc2)[C@H]1CN(CC(C)C)C(=O)c1ccccn1 | 7.05% [at 23.5 µM] |
| COc1cccc(C(=O)Nc2ccc3c(c2)C(=O)N(C)[C@@H]2CC[C@@H](CC(=O)N[C@H](C)c4ccccc4)O[C@@H]2CO3)c1 | 2.08% |
| CC(C)NC(=O)N(C)C[C@H]1Oc2cc(C#C[C@H](C)O)ccc2S(=O)(=O)N([C@@H](C)CO)C[C@H]1C | -2.83% |
| COCC(=O)N(C)C[C@H]1[C@H](c2ccccc2)[C@@H](CO)N1C(=O)NC(C)C | -5.13% |
| CNc1nc(NCCOc2ccccc2)c2sccc2n1 | -26.9% |
| Cc1ccccc1-c1ccc2c(c1)O[C@@H](CN(C)C(=O)Nc1ccc(F)cc1)[C@@H](C)CN([C@@H](C)CO)S2(=O)=O | -5% |
| COc1ccc(S(=O)(=O)N(C)C[C@@H]2Oc3ncc(/C=C/c4ccccc4)cc3C(=O)N([C@@H](C)CO)C[C@@H]2C)cc1 | -17.3% |
| CN1C(=O)c2cc(NC(=O)Nc3ccccc3Cl)ccc2OC[C@H]2O[C@H](CC(=O)O)CC[C@H]21 | 8.14% |
| COc1ccc(C(C#N)Nc2ccc(C)cc2)cc1 (stereo not given) | -11% |
| C/C=C/c1ccc([C@H]2[C@@H](CO)N(C(=O)NC(C)C)[C@H]2CN(C)C(=O)CC)cc1 | 3.05% |

| Structure (SMILES) | activity change, negative = cytotoxicity |
| --- | --- |
| CN1C(=O)c2cc(NC(=O)Nc3cccc(Cl)c3)ccc2OC[C@@H]2O[C@H](CC(=O)NCCc3ccncc3)CC[C@H]21 | 15.3% |
| Cc1noc(C)c1NC(=O)N(C)C[C@@H]1Oc2cc(C#CCC3CCCC3)ccc2S(=O)(=O)N([C@@H](C)CO)C[C@@H]1C | -48.3% |
| Cn1c(NC(=O)c2ccco2)c(-c2ccccc2Cl)c(=O)c2ccccc21 | -9.64% |
| COCCN(C[C@@H]1[C@@H](c2ccccc2)[C@H](CO)N1C(=O)C1CCC1)C(C)=O | 5.88% |
| C[C@@H]1CN([C@H](C)CO)S(=O)(=O)c2ccc(C#CC3(O)CCCC3)cc2O[C@@H]1CN(C)C(=O)c1cccnc1 | -4.02% |
| CC(C)(C)c1cc(NCCCn2ccnc2)n2ncc(-c3ccc(Cl)cc3)c2n1 | 2.97% |
| CCCNC(=O)C[C@@H]1CC[C@@H]2[C@@H](COc3ccc(NS(=O)(=O)c4ccccc4C)cc3C(=O)N2C)O1 | -3.61% |
| Cc1cccc(NC(=O)C[C@H]2CC[C@H]3[C@@H](COc4ccc(NC(=O)NC(C)C)cc4C(=O)N3C)O2)c1 | 9.81% |
| C/C=C/c1ccc2c(c1)O[C@H](CN(C)C(=O)NCCC)[C@H](C)CN([C@@H](C)CO)S2(=O)=O | 1.6% |
| CCNC(=O)C[C@@H]1CC[C@@H]2[C@@H](COc3ccc(NC(=O)C4CCCCC4)cc3C(=O)N2C)O1 | 3.38% [at 23.5 µM] |
| COCC(=O)N(C)C[C@H]1Oc2cc(-c3ccc(C#N)cc3)ccc2S(=O)(=O)N([C@H](C)CO)C[C@H]1C | 12.3% |
| COC(=O)c1cc(NS(=O)(=O)c2ccc3c(c2)CCC(=O)N3)cc(C(=O)OC)c1 | 3.98% |
| CNC(=O)C[C@H]1CC[C@H]2[C@H](COc3ccc(NC(=O)c4cccc(F)c4)cc3C(=O)N2C)O1 | -2.89% |
| COCC(=O)N(C[C@@H]1N[C@H](CO)[C@H]1c1ccc(-c2cccnc2)cc1)C(C)C | -2.06% |
| CCCNC(=O)C[C@@H]1CC[C@@H]2[C@H](COc3ccc(NC(=O)Nc4ccccc4F)cc3C(=O)N2C)O1 | 2.78% |
| CCCNC(=O)C[C@@H]1CC[C@@H]2[C@H](COc3ccc(NS(=O)(=O)c4ccccc4C)cc3C(=O)N2C)O1 | -12.3% |
| CNC(=O)C[C@H]1CC[C@@H]2[C@@H](COc3ccc(NC(=O)Nc4ccc(Cl)cc4)cc3C(=O)N2C)O1 | 2.16% [at 23.5 µM] |
